{"source": "ChEMBL document CHEMBL5606458", "about": "“ASAP - ZIKV NS2B-NS3 protease fluorescence single point” (2024)", "biological_target": "Nonstructural protein 3 (Zika virus) (UniProt A0A024AXB9)", "sequence (A0A024AXB9 as listed by the source)": "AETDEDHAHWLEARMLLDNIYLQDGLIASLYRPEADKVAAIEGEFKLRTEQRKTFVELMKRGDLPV", "key": {"[1]": {"conditions": "PRVABC59, Concentration 15.0 uM, Number of replicates 1.0"}}, "note": "The whole screen tested about 2,700 compounds, of which about 160 (5.9%) showed an effect of 50% or more. For the sample, strong results were picked, then their nearest neighbours and some compounds at random."}
{"smiles": "O=C(NCc1coc(-c2ccccc2)n1)c1cc(Cl)ccc1NS(=O)(=O)c1ccc(Oc2ccccc2Cl)cc1", "values": [{"measurement": "inhibition", "setting": "[1]", "result": 45.4, "unit": "%"}]}
{"smiles": "O=C(NCc1ccccc1-c1ccccc1)c1cc(Cl)ccc1NS(=O)(=O)c1ccc(Oc2ccccc2Cl)cc1", "values": [{"measurement": "inhibition", "setting": "[1]", "result": 13.1, "unit": "%"}]}
{"smiles": "O=C(NCc1cccc(-c2ccccc2)c1)c1cc(Cl)ccc1NS(=O)(=O)c1ccc(Oc2ccccc2Cl)cc1", "values": [{"measurement": "inhibition", "setting": "[1]", "result": 54.4, "unit": "%"}]}
{"smiles": "O=C(NCc1ccccc1)c1cc(Cl)ccc1NS(=O)(=O)c1ccc(Oc2ccccc2Cl)cc1", "values": [{"measurement": "inhibition", "setting": "[1]", "result": 11.2, "unit": "%"}]}
{"smiles": "O=C(NCc1ccc(-c2ccccc2)cc1)c1cc(Cl)ccc1NS(=O)(=O)c1ccc(Oc2ccccc2Cl)cc1", "values": [{"measurement": "inhibition", "setting": "[1]", "result": 9, "unit": "%"}]}
{"smiles": "O=C(NCc1nnc(-c2ccccc2)o1)c1cc(Cl)ccc1NS(=O)(=O)c1ccc(Oc2ccccc2Cl)cc1", "values": [{"measurement": "inhibition", "setting": "[1]", "result": 54.2, "unit": "%"}]}
{"smiles": "Cn1cccc(CN2CCC(c3c[nH]c4cccnc34)CC2)c1=O", "values": [{"measurement": "inhibition", "setting": "PRVABC59, Concentration 49.5 uM, Number of replicates 2.0, Standard deviation 0.07177165759495889 %", "result": -0.869, "unit": "%"}, {"measurement": "inhibition", "setting": "PRVABC59, Concentration 99.01 uM, Number of replicates 2.0, Standard deviation 0.38070186159308106 %", "result": 1.77, "unit": "%"}, {"measurement": "inhibition", "setting": "PRVABC59, Concentration 198.0 uM, Number of replicates 2.0, Standard deviation 0.010921765735719036 %", "result": 3.27, "unit": "%"}]}
{"smiles": "O=C(c1cc(Cl)ccc1NS(=O)(=O)c1ccc(Oc2ccccc2Cl)cc1)N1CCNC(=O)C12CCCCC2", "values": [{"measurement": "inhibition", "setting": "[1]", "result": 17.6, "unit": "%"}]}
{"smiles": "COc1ccccc1[C@H](C)NC(=O)C1CCN(c2ccc(C=O)cc2)CC1", "values": [{"measurement": "inhibition", "setting": "PRVABC59, Concentration 10.0 uM, Number of replicates 1.0", "result": 25.4, "unit": "%"}]}
{"smiles": "Cc1cc(CO)c2cccc(NCc3ccc(S(N)(=O)=O)cc3)c2n1", "values": [{"measurement": "inhibition", "setting": "PRVABC59, Concentration 49.95 uM, Number of replicates 2.0, Standard deviation 2.3986730749821903 %", "result": -5.11, "unit": "%"}, {"measurement": "inhibition", "setting": "PRVABC59, Concentration 99.9 uM, Number of replicates 2.0, Standard deviation 1.886822696290366 %", "result": -8.96, "unit": "%"}]}
{"smiles": "Cc1cc(N)cc(CNC(=O)c2cccc(Cc3cccc4c(CO)cc(C)nc34)c2)c1", "values": [{"measurement": "inhibition", "setting": "PRVABC59, Concentration 49.95 uM, Number of replicates 2.0, Standard deviation 0.660675115468642 %", "result": 22.4, "unit": "%"}, {"measurement": "inhibition", "setting": "PRVABC59, Concentration 99.9 uM, Number of replicates 2.0, Standard deviation 1.0067445744655332 %", "result": 46.9, "unit": "%"}]}
{"smiles": "Cc1cc(CO)c2cccc(NCc3ccc(C(N)=O)cc3)c2n1", "values": [{"measurement": "inhibition", "setting": "PRVABC59, Concentration 49.95 uM, Number of replicates 2.0, Standard deviation 0.6911398690966805 %", "result": -7.9, "unit": "%"}, {"measurement": "inhibition", "setting": "PRVABC59, Concentration 99.9 uM, Number of replicates 2.0, Standard deviation 1.6597447488203414 %", "result": -2.82, "unit": "%"}]}
{"smiles": "Cc1cc(N)cc(CNC(=O)Cc2cccc3c(CO)cc(C)nc23)c1", "values": [{"measurement": "inhibition", "setting": "PRVABC59, Concentration 49.95 uM, Number of replicates 2.0, Standard deviation 1.6254724488978287 %", "result": 7.61, "unit": "%"}, {"measurement": "inhibition", "setting": "PRVABC59, Concentration 99.9 uM, Number of replicates 2.0, Standard deviation 2.5640510708053585 %", "result": 31.2, "unit": "%"}]}
{"smiles": "Cc1cc(N)cc(CNc2cccc3c(CO)cc(C)nc23)c1", "values": [{"measurement": "inhibition", "setting": "PRVABC59, Concentration 49.95 uM, Number of replicates 2.0, Standard deviation 0.17563299841544527 %", "result": 36.2, "unit": "%"}, {"measurement": "inhibition", "setting": "PRVABC59, Concentration 99.9 uM, Number of replicates 2.0, Standard deviation 0.025091199030293523 %", "result": 52.6, "unit": "%"}]}
{"smiles": "Cc1cc(N)cc(CNC(=O)c2ccccc2Cc2cccc3c(CO)cc(C)nc23)c1", "values": [{"measurement": "inhibition", "setting": "PRVABC59, Concentration 49.95 uM, Number of replicates 2.0, Standard deviation 0.03145975642768365 %", "result": 34.6, "unit": "%"}, {"measurement": "inhibition", "setting": "PRVABC59, Concentration 99.9 uM, Number of replicates 2.0, Standard deviation 1.7408307334956623 %", "result": 60.7, "unit": "%"}]}
{"smiles": "Cc1c(C(=O)N2CCC(n3cc(CO)nn3)CC2)[nH]c2cc(Cl)cc(Cl)c12", "values": [{"measurement": "inhibition", "setting": "PRVABC59, Concentration 49.5 uM, Number of replicates 2.0, Standard deviation 1.4208906347015848 %", "result": 4.02, "unit": "%"}, {"measurement": "inhibition", "setting": "PRVABC59, Concentration 99.01 uM, Number of replicates 2.0, Standard deviation 0.494827603753062 %", "result": 9.8, "unit": "%"}, {"measurement": "inhibition", "setting": "PRVABC59, Concentration 198.0 uM, Number of replicates 2.0, Standard deviation 0.23449629857012413 %", "result": 15.6, "unit": "%"}]}
{"smiles": "Cc1cc(CO)c2cccc(CC(=O)Nc3cc(C)[nH]n3)c2n1", "values": [{"measurement": "inhibition", "setting": "PRVABC59, Concentration 49.95 uM, Number of replicates 2.0, Standard deviation 1.1960706203468343 %", "result": 0.209, "unit": "%"}, {"measurement": "inhibition", "setting": "PRVABC59, Concentration 99.9 uM, Number of replicates 2.0, Standard deviation 0.6463869966486608 %", "result": 7.1, "unit": "%"}]}
{"smiles": "Cc1cc(CO)c2cccc(Cc3cccc(C(=O)Nc4cc(C)[nH]n4)c3)c2n1", "values": [{"measurement": "inhibition", "setting": "PRVABC59, Concentration 49.95 uM, Number of replicates 2.0, Standard deviation 3.093641395210206 %", "result": 6.52, "unit": "%"}, {"measurement": "inhibition", "setting": "PRVABC59, Concentration 99.9 uM, Number of replicates 2.0, Standard deviation 2.134087804085351 %", "result": 9.51, "unit": "%"}]}
{"smiles": "Cc1cc(CO)c2cccc(Cc3ccccc3C(=O)Nc3cc(C)on3)c2n1", "values": [{"measurement": "inhibition", "setting": "PRVABC59, Concentration 49.95 uM, Number of replicates 2.0, Standard deviation 0.7445712834152752 %", "result": -2.77, "unit": "%"}, {"measurement": "inhibition", "setting": "PRVABC59, Concentration 99.9 uM, Number of replicates 2.0, Standard deviation 1.0119877161772735 %", "result": 0.512, "unit": "%"}]}
{"smiles": "Cc1cc(CO)c2cccc(Cc3cccc(C(=O)Nc4cc(C)on4)c3)c2n1", "values": [{"measurement": "inhibition", "setting": "PRVABC59, Concentration 49.95 uM, Number of replicates 2.0, Standard deviation 0.5505632705734445 %", "result": 18.4, "unit": "%"}, {"measurement": "inhibition", "setting": "PRVABC59, Concentration 99.9 uM, Number of replicates 2.0, Standard deviation 1.053935557806211 %", "result": 51.2, "unit": "%"}]}
{"smiles": "Cc1cc(CO)c2cccc(CC(=O)Nc3cc(C)on3)c2n1", "values": [{"measurement": "inhibition", "setting": "PRVABC59, Concentration 49.95 uM, Number of replicates 2.0, Standard deviation 1.089187856250299 %", "result": 91.5, "unit": "%"}, {"measurement": "inhibition", "setting": "PRVABC59, Concentration 99.9 uM, Number of replicates 2.0, Standard deviation 0.03053454880917251 %", "result": 93.2, "unit": "%"}]}
{"smiles": "Cc1cc(CO)c2cccc(CC(=O)Nc3cc(O)[nH]n3)c2n1", "values": [{"measurement": "inhibition", "setting": "PRVABC59, Concentration 49.95 uM, Number of replicates 2.0, Standard deviation 0.5293246306718348 %", "result": -5.29, "unit": "%"}, {"measurement": "inhibition", "setting": "PRVABC59, Concentration 99.9 uM, Number of replicates 2.0, Standard deviation 0.9008701737196211 %", "result": 1.86, "unit": "%"}]}
